PubChem BioAssay (NCATS)
Records with an inconclusive call do not appear. A call without a number means that no potency is given here. Activity calls are given as the source filed them. Calls come from the whole dose curve; as a rule, active = well fitted curve in the direction sought with a large enough effect; inconclusive = small, poorly fitted or top-dose-only effect, or another doubt; inactive = no such curve, though single readings can be large; an effect the other way counts as inactive or inconclusive.

Legend:
[1] = qHTS of pediatric cancer cell lines to identify multiple opportunities for drug repurposing: Primary screen for LAN-5 cells (AID 1347100)
In short: (§1)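 Cells (500-1,000/well) in growth media were settled 5 h at 37 degrees C, then given compounds for 48 h. Viability was read as CellTiter-Glo luminescence. Primary runs used MIPE at 11 points (0.78 nM-46 µM) and NPC at 8 points (0.59 nM-46 µM); follow-ups used 11 points.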

[2] = qHTS of pediatric cancer cell lines to identify multiple opportunities for drug repurposing: Primary screen for BT-12 cells (AID 1347101); note: nearly all actives have a fitted effect of over 25% in size
In short: (§2)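 Cells (500-1,000/well) rested 5 h, then received compounds for 48 h; metabolically active cells were measured by CellTiter-Glo luminescence. Final concentrations spanned up to 46 µM (MIPE, 11-point) or 0.59 nM-46 µM (NPC, 8-point) in primary screens, 11-point in follow-ups.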

[3] = qHTS of pediatric cancer cell lines to identify multiple opportunities for drug repurposing: Primary screen for Rh18 cells (AID 1347102); note: nearly all actives have a fitted effect of over 65% in size
In short: as §1

[4] = qHTS of pediatric cancer cell lines to identify multiple opportunities for drug repurposing: Primary screen for OHS-50 cells (AID 1347103); note: nearly all actives have a fitted effect of over 40% in size
In short: as §2

[5] = qHTS of pediatric cancer cell lines to identify multiple opportunities for drug repurposing: Primary screen for RD cells (AID 1347104); note: nearly all actives have a fitted effect of over 55% in size
In short: (§3)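 ATP-based luminescence (CellTiter-Glo) quantifies viability after a 48-hour exposure. Compounds are dosed across 8 or 11 final concentrations; DMSO and 2.3 µM bortezomib serve as controls.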

[6] = qHTS of pediatric cancer cell lines to identify multiple opportunities for drug repurposing: Primary screen for MG 63 (6-TG R) cells (AID 1347105); note: nearly all actives have a fitted effect of over 50% in size
In short: as §3

[7] = qHTS of pediatric cancer cell lines to identify multiple opportunities for drug repurposing: Primary screen for control Hh wild type fibroblast cells (AID 1347106); note: nearly all actives have a fitted effect of over 55% in size
In short: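 Viability after 48 h compound treatment at 37C, 500-1,000 cells/well, read as ATP luminescence with CellTiter-Glo. Primary screens used 11-point (MIPE, 0.78 nM-46 µM) or 8-point (NPC, 0.59 nM-46 µM) final concentrations; follow-up screens used 11-point dilutions.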

[8] = qHTS of pediatric cancer cell lines to identify multiple opportunities for drug repurposing: Primary screen for Rh30 cells (AID 1347107); note: nearly all actives have a fitted effect of over 75% in size
In short: as §1

[9] = qHTS of pediatric cancer cell lines to identify multiple opportunities for drug repurposing: Primary screen for Rh41 cells (AID 1347108); note: nearly all actives have a fitted effect of over 70% in size
In short: as §3

[10] = qHTS of pediatric cancer cell lines to identify multiple opportunities for drug repurposing: Confirmatory screen for NB1643 cells (AID 1347109); note: nearly all actives have a fitted effect of over 45% in size
In short: as §1
Potency is the fitted concentration of half-maximal effect.

Row | SMILES | Potency [1] | Potency [2] | Potency [3] | Potency [4] | Potency [5] | Potency [6] | Potency [7] | Potency [8] | Potency [9] | Potency [10]
1 | O=C(Nc1c(Cl)cncc1Cl)c1ccc(OC(F)F)c(OCC2CC2)c1 | inactive | inactive | inactive | inactive | inactive | inactive | inactive | inactive | inactive | –
2 | CC1(C)Cc2c(sc(NC(=S)NC(=O)c3ccccc3)c2C(=O)O)CO1 | inactive | inactive | inactive | inactive | 33.2 µM (active) | inactive | inactive | inactive | inactive | –
3 | CC(=O)CCCCn1c(=O)c2c(ncn2C)n(C)c1=O | inactive | inactive | inactive | inactive | inactive | inactive | inactive | inactive | inactive | –
4 | COc1ccccc1N1CCN(CCCNc2cc(=O)n(C)c(=O)n2C)CC1 | inactive | inactive | inactive | inactive | inactive | inactive | inactive | inactive | inactive | –
5 | O=C(O)c1ccccc1C(=O)Nc1ccc(-c2ccccc2)cc1 | inactive | inactive | inactive | inactive | inactive | inactive | inactive | inactive | inactive | –
6 | COC(=O)[C@@H]1[C@H]2C[C@H]3c4[nH]c5ccccc5c4CCN3C[C@@H]2CC[C@@H]1O | inactive | inactive | inactive | inactive | inactive | inactive | inactive | inactive | inactive | –
7 | COc1cc(O)c2c(c1)C(=O)c1cc(C)cc(O)c1C2=O | inactive | inactive | inactive | inactive | inactive | inactive | inactive | – | – | –
8 | C[C@H]1[C@H](NC(=O)C(=NOC(C)(C)C(=O)O)c2csc(N)n2)C(=O)N1S(=O)(=O)O | inactive | inactive | inactive | inactive | inactive | inactive | inactive | inactive | inactive | –
9 | O=c1c(-c2ccc(O)cc2)coc2cc(O[C@@H]3O[C@H](CO)[C@H](O)[C@H](O)[C@H]3O)ccc12 | inactive | inactive | inactive | inactive | inactive | inactive | inactive | inactive | inactive | –
10 | CCN1CCC[C@H]1CNC(=O)c1cc(S(N)(=O)=O)ccc1OC | inactive | inactive | inactive | inactive | inactive | inactive | inactive | inactive | inactive | –
11 | C[N+]1(C)[C@@H]2CC(OC(=O)[C@H](CO)c3ccccc3)C[C@H]1[C@H]1O[C@@H]12 (stereo partly specified) | inactive | inactive | inactive | inactive | inactive | inactive | inactive | inactive | inactive | –
12 | CN(C)CCC(c1ccccc1)c1ccccn1 (stereo unspecified) | inactive | inactive | inactive | inactive | inactive | inactive | inactive | inactive | inactive | –
13 | Cc1ccc(C(=O)Nc2cccc(C(F)(F)F)c2)cc1Nc1nc(-c2cccnc2)nc2c1cnn2C | 13.2 µM (active) | 24.3 µM (active) | 20.9 µM (active) | 21.7 µM (active) | 14.8 µM (active) | 18.7 µM (active) | inactive | 18.7 µM (active) | 18.7 µM (active) | –
14 | O=C(CCc1ccc(O)cc1)c1c(O)cc(O)cc1O[C@@H]1O[C@H](CO)[C@H](O)[C@H](O)[C@H]1O | inactive | inactive | inactive | inactive | inactive | inactive | inactive | inactive | inactive | –
15 | CCOC(=O)O[C@]1(C(=O)OCCl)CC[C@@H]2[C@H]3CCC4=CC(=O)C=C[C@]4(C)[C@@H]3[C@@H](O)C[C@@]21C | inactive | inactive | inactive | inactive | inactive | inactive | inactive | inactive | inactive | –
16 | CNC(=O)c1ccc2cc(C3(O)CCn4cncc43)ccc2c1 (stereo unspecified) | inactive | inactive | inactive | inactive | inactive | inactive | inactive | inactive | inactive | –
17 | CCOC(=O)C1=C(N)Oc2ccc(Br)cc2C1C(C#N)C(=O)OCC (stereo unspecified) | 16.6 µM (active) | inactive | 14.8 µM (active) | inactive | 29.6 µM (active) | inactive | inactive | inactive | – | –
18 | Nc1ncnc2c1ncn2[C@@H]1O[C@@H](CO)[C@H](O)[C@H]1O | inactive | inactive | inactive | inactive | inactive | inactive | inactive | inactive | inactive | –
19 | O=C1C(Cl)=C(NCCN2CCOCC2)C(=O)c2ncccc21 | 8.33 µM (active) | 3.43 µM (active) | 2.35 µM (active) | 9.68 µM (active) | 5.9 µM (active) | 18.7 µM (active) | 11.8 µM (active) | 8.33 µM (active) | 4.69 µM (active) | 4.14 µM (active)

Row | SMILES | Potency [1] | Potency [2] | Potency [3] | Potency [4] | Potency [5] | Potency [6] | Potency [7] | Potency [8] | Potency [9] | Potency [10]
20 | CCN(CC)CCNC(=O)c1ccc(N)cc1 | inactive | inactive | inactive | inactive | inactive | inactive | inactive | inactive | inactive | –
21 | CC(=Cc1ccccc1)C=C1SC(=S)N(CC(=O)O)C1=O | inactive | inactive | inactive | inactive | inactive | inactive | inactive | inactive | inactive | –
22 | NCCS | inactive | inactive | inactive | inactive | inactive | inactive | inactive | inactive | inactive | –
23 | CCCNC(=O)NS(=O)(=O)c1ccc(Cl)cc1 | inactive | inactive | inactive | inactive | inactive | inactive | inactive | inactive | inactive | –
24 | CCN(CC)CCOC(=O)c1ccc(N)cc1 | inactive | inactive | inactive | inactive | inactive | inactive | inactive | inactive | inactive | –
25 | Cc1cnc(C(=O)O)c[n+]1[O-] | inactive | inactive | inactive | inactive | inactive | inactive | inactive | inactive | – | –
26 | CCN(CC)C(=O)c1ccc(O)c(OC)c1 | inactive | inactive | inactive | inactive | inactive | inactive | inactive | inactive | inactive | –
27 | Cn1c(N2CCCCS2(=O)=O)nc(C(=O)NCc2ccc(F)cc2)c(O)c1=O | inactive | inactive | inactive | inactive | inactive | inactive | inactive | inactive | inactive | –
28 | COc1ccc(-c2coc3cc(O)ccc3c2=O)cc1 | inactive | inactive | inactive | inactive | inactive | inactive | inactive | inactive | inactive | –
29 | CC(C)(C)OC(=O)N[C@H]1CCCCCC=C[C@@H]2C[C@@]2(C(=O)NS(=O)(=O)C2CC2)NC(=O)[C@@H]2C[C@@H](OC(=O)N3Cc4cccc(F)c4C3)CN2C1=O | inactive | inactive | inactive | inactive | inactive | inactive | inactive | inactive | – | –
30 | CC(=O)N[C@@H](CS)C(=O)O | inactive | inactive | inactive | inactive | inactive | inactive | inactive | inactive | inactive | –
31 | NC(N)=Nc1nc(CSCC/C(N)=N/S(N)(=O)=O)cs1 | inactive | inactive | inactive | inactive | inactive | inactive | inactive | inactive | inactive | –
32 | CCC(CC)[C@H](NC(C)=O)[C@@H]1[C@H](O)[C@@H](C(=O)O)C[C@@H]1N=C(N)N | inactive | inactive | inactive | inactive | inactive | inactive | inactive | inactive | inactive | –
33 | O=C(O)Cc1cccc2ccccc12 | inactive | inactive | inactive | inactive | inactive | inactive | inactive | inactive | inactive | –
34 | C[N+](C)(C)CCCCCC[N+](C)(C)C | inactive | inactive | inactive | inactive | inactive | inactive | inactive | inactive | inactive | –
35 | CN1[C@@H]2CCC[C@@H]1CC(NC(=O)c1nn(C)c3ccccc13)C2 (stereo partly specified) | inactive | inactive | inactive | inactive | inactive | inactive | inactive | inactive | inactive | –
36 | CCn1cc(C(=O)O)c(=O)c2ccc(C)nc21 | inactive | inactive | inactive | inactive | inactive | inactive | inactive | inactive | inactive | –
37 | O=C1NCC2(CCN(CCc3ccccc3)CC2)O1 | inactive | inactive | inactive | inactive | inactive | inactive | inactive | inactive | inactive | –
38 | CC(C)C(=O)Oc1ccc(CO)cc1[C@H](CCN(C(C)C)C(C)C)c1ccccc1 | inactive | inactive | inactive | – | inactive | inactive | inactive | inactive | – | –
